Laboratory results as given in ChEMBL document CHEMBL3988442, “University of Dundee, Small-Polar-MMV Screening Library” (2021).
The campaign covered roughly 38,000 compounds. About 1,200 (3.2%) showed an effect of 50% or more. The median lay at about -58%. The full list was thinned out, with strong results kept by preference.

test system: Plasmodium falciparum; experiment: Calibr Malaria Delayed Death Assay SOP; format: functional, organism-based; design: scale not given: in the data most compounds retested in dose-response had high values; details: concentration 4.99e-06 (unit not given; other assays of the set use mol/L)

In order of falling “Percent Effect” value:
1. COc1ccc(CN2CCC3(CCCN(c4ncc(F)cn4)C3)C2)cc1.O=C(O)C(F)(F)F (configuration not stated)  86.34%
2. Cl.Clc1ccc(-c2ccc(C3CNCCO3)nc2)cc1 (configuration not stated)  85.23%
3. Cc1ccc(-c2nc(CNC(C)CCO)[nH]c2-c2ccccn2)cc1 (configuration not stated)  85.22%
4. COc1cc(C)c(-c2ccc(F)c3c2OC(CN)C3)cc1C (configuration not stated)  83.54%
5. Clc1ccc(C2(CNC3=NCCN3)CC2)cc1.I  82.97%
6. CCOc1ccc(CNCCCn2ccnc2)cc1Br  79.67%
7. Fc1cnc(N2CCCC3(CCN(Cc4ccco4)C3)C2)nc1.O=C(O)C(F)(F)F.O=C(O)C(F)(F)F (configuration not stated)  77%
8. CCN(C(C)c1cccc(O)c1)S(=O)(=O)c1cccnc1 (configuration not stated)  75.64%
9. CN(Cc1ccon1)c1nc(-c2ccccn2)nc2c1CCNCC2  75.26%
10. CC(C)c1ccc(CN2CCC3(CCCN(c4nncs4)C3)C2)cc1.O=C(O)C(F)(F)F (configuration not stated)  73.03%
11. O=C(O)C(F)(F)F.c1ccc(N2CCCC3(CCN(Cc4cccs4)C3)C2)nc1 (configuration not stated)  72.7%
12. Fc1cnc(N2CCCC3(CCN(Cc4ccoc4)C3)C2)nc1.O=C(O)C(F)(F)F.O=C(O)C(F)(F)F (configuration not stated)  72.25%
13. CC(c1cccc(O)c1)N(C)S(=O)(=O)c1cccnc1 (configuration not stated)  70.34%
14. CC(C)CN1CCCC2(CCN(c3ccccn3)C2)C1.O=C(O)C(F)(F)F (configuration not stated)  70.33%
15. Cl.Cl.O[C@@H]1C[C@@](CNCc2ccc(Cl)cc2)(COc2cccnc2)C[C@@H]1O  70.01%
16. Cc1cc(CN(C)c2nc(-c3ccccn3)nc3c2CCNCC3)n[nH]1  68.42%
17. Fc1cnc(N2CCCC3(CCN(Cc4cccs4)C3)C2)nc1.O=C(O)C(F)(F)F.O=C(O)C(F)(F)F (configuration not stated)  67.75%
18. O[C@H]1[C@H](n2cc(CN3CCCC3)nn2)c2ccccc2C12CCNCC2  62.81%
19. Cc1cc(Cl)ccc1C(=O)N1C[C@H](C2CC2)[C@@H](N)C1  60.81%
20. COc1cccnc1-c1ccc(F)c2c1OC(CN)C2 (configuration not stated)  57.41%
21. CCOc1ccc(Cl)cc1CNCCCn1ccnc1  51.78%
22. COCC(C)NCc1nc(-c2ccc(C)cc2)c(-c2ccccn2)[nH]1 (configuration not stated)  45.68%
23. O=C(O)C(F)(F)F.O=C(O)C(F)(F)F.c1csc(CN2CCCC3(COCCN(c4cnccn4)C3)C2)c1 (configuration not stated)  45.61%
24. Cc1nc2c(c(N(C)CC3Cc4ccccc4CN3C)n1)CCNCC2 (configuration not stated)  41.97%
25. Cl.Cl.O[C@@H]1C[C@@](CNCc2ccc(F)cc2)(COc2cccnc2)C[C@@H]1O  40.62%
26. Cl.Cl.O[C@@H]1C[C@@](CNCc2cccc(Cl)c2)(COc2cccnc2)C[C@@H]1O  34.26%
27. N[C@H]1CN(C(=O)c2ccc(Cl)cc2O)C[C@@H]1C1CC1  32.78%
28. CCC(=O)NCC(=O)NC(C)c1ccc(OCCC(C)C)cc1 (configuration not stated)  22.17%
29. Fc1cnc(N2CCCC3(CCN(Cc4nccs4)C3)C2)nc1 (configuration not stated)  21.75%
30. CC(C)CN1CCCC2(CCN(c3ccc(C#N)cn3)C2)C1.O=C(O)C(F)(F)F (configuration not stated)  4.981%
31. O=C(O)C(F)(F)F.O=C(O)C(F)(F)F.c1cncc(C2COC3(CCN(Cc4nccs4)CC3)C2)c1 (configuration not stated)  -1.865%
32. COc1cc(N2CCC3(CCCN(Cc4ccccn4)C3)C2)ncn1.O=C(O)C(F)(F)F (configuration not stated)  -7.04%
33. Cc1cc(CN(C)c2nc(-c3ccco3)nc3c2CCN(C)CC3)on1  -7.108%
34. Cc1nc2c(c(N(C)Cc3ccccc3-n3cccn3)n1)CCNCC2  -7.146%
35. COc1cc(-c2cc(=O)[nH]cn2)cc(OC)c1OC  -8.244%
36. Cc1ccc(-c2nc(CNS(=O)(=O)N(C)C)[nH]c2-c2ccccn2)cc1  -8.879%
37. CCNc1ncc(CN(Cc2ccccc2)CC(C)CO)cn1 (configuration not stated)  -11.14%
38. COc1cc(-c2ccc(F)c3c2OC(CN)C3)cc(OC)c1OC (configuration not stated)  -14%
39. Cc1cc2n(n1)CC(CNCc1ccccc1Cn1cccn1)CN2 (configuration not stated)  -15.62%
40. CN(Cc1noc2c1CCCC2)C(=O)Nc1cccc(S(N)(=O)=O)c1  -16.52%
41. Cc1noc(C)c1CN1CCc2ncnc(-c3cnn(C)c3)c2CC1.O=C(O)C(F)(F)F  -17.12%
42. COc1cc(N2C[C@H](C(=O)N3CCCC3)[C@@H]3CCO[C@@H]3C2)ncn1  -18.3%
43. O=C(O)C(F)(F)F.O=C(O)C(F)(F)F.c1cnc(N2CCOCC3(CCCN(Cc4cccs4)C3)C2)nc1 (configuration not stated)  -21.37%
44. O=C(c1ccoc1)N1CCC2(CCCN(c3ncc(F)cn3)C2)C1 (configuration not stated)  -22.39%
45. Cc1nnc(NC(=O)NCCCN2CCC(C(N)=O)CC2)s1  -23.13%
46. N[C@H]1CN(C(=O)c2cnc3cc(Cl)ccc3c2O)C[C@@H]1C1CC1  -23.25%
47. O=C(NCC(O)c1ccsc1)Nc1cccs1 (configuration not stated)  -26.53%
48. COCc1cn([C@@H]2c3ccccc3C3(CCNCC3)[C@H]2O)nn1  -27.47%
49. O=C(CN1CCOc2ccc(Cl)cc21)NCCCn1ccnc1  -34.55%
50. Cc1nc(CN2CCN(CCCc3ccccc3)CC2)no1  -34.84%
51. COC(=O)[C@@H]1Cc2[nH]cnc2CN1Cc1cc2ccccc2o1  -36.16%
52. Cc1cnc(N2CCC3(CC2)CN(Cc2cccs2)CCO3)nc1.O=C(O)C(F)(F)F.O=C(O)C(F)(F)F  -40.39%
53. CCc1nc(C)sc1CN1CC[C@@](O)(C2CC2)[C@H](C)C1  -41.51%
54. CC(NC(=O)NCC1(c2ccc(Cl)cc2)CC1)c1nncn1C (configuration not stated)  -41.57%
55. CCOc1c(F)cccc1C(=O)N(CC)C(C)c1cccnc1 (configuration not stated)  -44.59%
56. O=C(CN1CCCC1Cn1cncn1)Nc1ccnn1C1CCCC1 (configuration not stated)  -46.57%
57. COc1cccc(CN2CCC3(CCN(c4ncc(F)cn4)CC3)C2)c1.O=C(O)C(F)(F)F  -47.02%
58. CC(c1cccnc1)N(C)S(C)(=O)=O (configuration not stated)  -49.62%
59. COc1ccc(-c2nc(CNC3CCc4nc(C)nn4C3)no2)cc1 (configuration not stated)  -54.43%
60. CCCNC(=O)c1c(-n2cnnn2)sc2c1CCC2  -55.33%
61. Cc1cccc(C(C)(C)CNC(=O)CN(C)S(=O)(=O)c2cccnc2)c1  -59.91%
62. COc1cc(CNc2ccc(C)c(Cl)c2)ccc1OCC(N)=O  -61.06%
63. CN(C)CCNCC1COCc2c(-c3ccnn3C)nnn2C1 (configuration not stated)  -61.69%
64. CCN1CC2(CC1=O)CN(C(=O)c1ccco1)CCN(C(=O)C(C)C)C2 (configuration not stated)  -62.73%
65. COCCCn1ccc(NC(=O)NCCCn2ccnc2)n1  -63.56%
66. CC(C)CCN1CCC2(CCCN(c3nncs3)C2)C1.O=C(O)C(F)(F)F (configuration not stated)  -67.46%
67. Cc1cnc(N2C[C@@H]3CN(Cc4ccco4)CCC[C@]3(C(=O)O)C2)nc1.O=C(O)C(F)(F)F  -71.37%
68. Cc1cnc(CN(C)C2CCN(Cc3nc4c(F)cccc4[nH]3)C2)o1 (configuration not stated)  -76.29%
69. Cc1csc(C(=O)N2CCCC(c3[nH]ncc3S(C)(=O)=O)C2)c1 (configuration not stated)  -79.4%
70. CC(C)C(=O)N1CCN(Cc2csc(-c3ncccn3)n2)CC1  -79.45%
71. CC(=O)NC(CC(=O)Nc1nc(C)c(C)s1)c1ccccc1 (configuration not stated)  -83.12%
72. CC(c1cccc(O)c1)N(C)S(N)(=O)=O (configuration not stated)  -84.23%
73. COc1nn(C)c2c1CCCN(C(=O)c1cscn1)C2  -85.03%
74. Fc1cnc(N2CCCC3(CN(Cc4cccs4)CCO3)C2)nc1.O=C(O)C(F)(F)F (configuration not stated)  -85.22%
75. CCn1nc(C)c(C(=O)NCc2csc(C3CC3)n2)c1C  -85.55%
76. O=C(O)C(F)(F)F.O=C(c1ccncc1)N1CCC2(CCCN(c3ncc(F)cn3)C2)C1 (configuration not stated)  -90.51%
77. COc1cc(CNCCn2ccnc2)cc2c1OCO2.Cl  -91.54%
78. O=C1[C@H]2CC[C@H](CN(c3ncnc4ccsc34)C2)N1CC1CC1  -91.86%
79. COCCCN(C)C(=O)c1cccc(Nc2cnccn2)c1  -92.25%
80. Fc1cnc(N2CCCC3(CN(Cc4ccccc4)CCO3)C2)nc1.O=C(O)C(F)(F)F (configuration not stated)  -95.68%
81. Cn1cccc1C(=O)N1C[C@@H](OCc2ccncc2)[C@@H]2OCCC[C@@H]21.O=C(O)C(F)(F)F  -99.03%
82. CCn1nccc1CNc1[nH]cnc2nncc1-2  -100.3%
83. Cn1cc(CN2CCc3ccc(=O)n(Cc4ccncc4)c3CC2)cn1.O=C(O)C(F)(F)F.O=C(O)C(F)(F)F  -100.7%
84. O=C(COc1cccc2c1CCC2=O)NCCOc1ccccc1  -101.5%
85. CCOc1ccc(Cl)cc1CCNC(=O)Cn1nc(C)ccc1=O  -103.1%
86. CN1CCN(C(=O)C2CN(Cc3cc4ccccc4o3)CCN2)CC1 (configuration not stated)  -105.5%
87. Fc1ccc(CN2CCC3(CCCN(c4nncs4)C3)C2)cc1.O=C(O)C(F)(F)F (configuration not stated)  -107.3%
88. CCOC(C)C(=O)Nc1ccnn1-c1ccccc1C (configuration not stated)  -113.5%
89. COc1cccc(CN2CCC3(CC2)CCN(c2ncc(F)cn2)C3)c1.O=C(O)C(F)(F)F  -115%
90. O=C(c1ccco1)N1CCC2(CCCN(c3ncc(F)cn3)C2)C1 (configuration not stated)  -116%
91. O=C(c1cccc2ncccc12)N1CCC(Nc2cccnn2)CC1  -119.6%
92. CC(=O)N1[C@H](CN(C)C)C[C@@H]2CN(C(=O)c3cccc(F)c3)CC[C@@H]21.O=C(O)C(F)(F)F  -121.5%
93. Cc1oc(-c2nc(C#N)c(NC(C)C)o2)cc1S(=O)(=O)N1CCCC1  -121.8%
94. OCc1cn([C@@H]2c3ccccc3C3(CCNCC3)[C@H]2O)nn1  -123.5%
95. Cc1ncc2c(n1)CN(Cc1nc(-c3ccco3)oc1C)CC2  -128.1%
96. O=C(C(c1ccccc1)S(=O)(=O)c1ccccc1)N1CCCCC1 (configuration not stated)  -134.4%
97. O=c1ncn(-c2ccc(F)cc2)c2ncccc12  -138.9%
98. NC(=O)c1nc(-c2cccc(Cl)c2)oc1N  -143.3%
99. N#CCSCCCN1CCN(C(=O)c2ccccc2F)CC1  -147%
100. Cn1cc(C[C@H]2[C@H](O)CCN2Cc2ccc3c(c2)OCO3)cn1  -152.7%
101. CCC(NC(=O)CNCC(F)(F)F)c1cc(F)ccc1F (configuration not stated)  -157%
102. CC1CC(NS(=O)(=O)c2ccc(C(F)(F)F)nc2)C1 (configuration not stated)  -159.1%
